Assay outcomes as filed in PubChem.
Sampled rows, rich in hits. Any-hit rate of the full collection: about 3.5%.
TEAD-YAP inh: TEAD-YAP interaction inhibition, primary screen, TEAD-YAP interaction inhibitor project, luminescence, HEK-TIYL cells. TEAD-Gal4/YAP UAS-luciferase luminescence. inhibition, % at 9.12 µM. hit rate 1.4% among 640,000. AID 1259422, 2018; in the data active = inhibition above about 32%;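 note: 0% = median of test compound wells and 100% = reference inhibitor wells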
MITF primary: MITF inhibitors, primary screen, biochemical, AlphaScreen, human; Microphthalmia-associated transcription factor (Homo sapiens), O75030; AlphaScreen MITF homodimerization, bead proximity signal; inhibition, % at 2.6 µM; hit rate 0.91% among 650,000; in the data active = inhibition above about 50%;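 note: 0% = vehicle wells with protein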
GPR151 ag: activators of human GPR151, primary screen, cell-based, PathHunter beta-arrestin, luminescence | G-protein coupled receptor 151 (Homo sapiens), Q8TDV0 | PathHunter beta-arrestin GPR151 cells | activation, % at 11.2 µM | hit rate 1% among 650,000; in the data active = activation above about 4.9%;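 note: 0% = median of compound wells and 100% = cells with positive control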
Target sequence (Q8TDV0 whole entry, looked up): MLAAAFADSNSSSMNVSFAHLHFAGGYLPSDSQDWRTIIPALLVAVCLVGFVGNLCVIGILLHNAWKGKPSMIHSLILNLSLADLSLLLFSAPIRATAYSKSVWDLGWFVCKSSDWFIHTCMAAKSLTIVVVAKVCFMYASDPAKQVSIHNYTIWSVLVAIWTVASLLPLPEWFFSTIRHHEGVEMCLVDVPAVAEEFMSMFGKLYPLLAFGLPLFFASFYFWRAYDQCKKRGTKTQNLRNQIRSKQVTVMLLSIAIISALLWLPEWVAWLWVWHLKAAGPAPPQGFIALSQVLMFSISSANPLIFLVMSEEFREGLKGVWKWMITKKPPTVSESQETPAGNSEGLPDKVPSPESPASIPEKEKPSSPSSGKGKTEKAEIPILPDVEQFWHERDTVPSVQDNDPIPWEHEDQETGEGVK
FBW7 act: FBW7 E3 ligase activators, primary screen, biochemical, AlphaScreen, human; normalized activity (activation), % at 26.1 µM; hit rate 0.13% among 650,000; AlphaScreen FBW7–phospho-cyclin E peptide binding, activator screen; in the data active = normalized activity above about 1.9%;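 note: purified mutant Fbw7 with reduced substrate affinity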
GPR151 confirm: GPR151 activators, triplicate retest, confirmation, cell-based, PathHunter beta-arrestin, luminescence | activation, % at 11.2 µM | GPR151 PathHunter beta-arrestin cells, 90 min; % of EA-reagent control over plate median | 6,700 tested, under 10 active | shares compounds with GPR151 ag;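 active = mean percent activation across replicates above the confirmation screen cutoff of 4.91%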
GPR119 ag: GPR119 activators in beta-arrestin cells, counter-screen for GPR151 activator project, cell-based, PathHunter beta-arrestin, luminescence, triplicate | shares compounds with GPR151 ag | 90 min; 0 = compound-well median, 100 = enzyme-acceptor control | activation, % at 11.2 µM | hit rate 0.3% among 6,700;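 active = mean percent activation in the counterscreen above 29.09%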;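 note: counterscreen on off-target GPR119 to flag nonselective hits from the GPR151 activator screen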
Active calls of the source: *.

`O=C1OC(c2ccc(-c3ccccc3)cc2)=N/C1=C\c1cccnc1` gave TEAD-YAP inh 4.3, MITF primary 1.8, GPR151 ag 14.3*, FBW7 act 0.1, GPR151 confirm -0.7 and GPR119 ag -5.0.
Screening Cc1cc(N(C)C)nc(NCCNC(=O)/C=C/c2ccccc2)n1 returned TEAD-YAP inh 19.4, MITF primary 12.7, GPR151 ag 5.7*, FBW7 act -0.2, GPR151 confirm -0.2 and GPR119 ag -7.2.
`CC1CCCC(C)N1CCNC(=O)CN1N=C(c2ccccc2)CCC1=O` (stereo not given) gave TEAD-YAP inh 3.7, MITF primary 10.0, GPR151 ag -0.6 and FBW7 act 0.0.
Screening CS(=O)(=O)N(CC(=O)N1CCC(C(N)=O)CC1)c1ccc(Oc2ccccc2)cc1 returned TEAD-YAP inh -8.1, MITF primary -1.7, GPR151 ag 5.0*, FBW7 act 0.0, GPR151 confirm -0.7 and GPR119 ag -5.6.
For COCCN1C(=O)CC[C@@]23C1=NC(C(=O)OC)=C(C(=O)OC)[C@@H]2N(Cc1ccccc1)c1ccccc13 the results were MITF primary -3.4, GPR151 ag -0.3 and FBW7 act -0.1.
For O=C(Cc1cccc2ccccc12)Nc1nnc(-c2ccc(Cl)s2)o1 the results were TEAD-YAP inh -3.1, MITF primary -6.1, GPR151 ag 5.1*, FBW7 act -0.1, GPR151 confirm 1.1 and GPR119 ag 7.6.
`O=C(CN1CCC(C(=O)c2ccc(F)cc2)CC1)NCC1COCCO1` (stereo not given) gave TEAD-YAP inh 2.2, MITF primary 43.6, GPR151 ag -0.2 and FBW7 act 0.2.
For CCOC(=O)C1C(=O)CC(C)(O)C(C(=O)OCC)C1c1ccc2c(c1)OCO2 (stereo not given) the results were TEAD-YAP inh -3.0, MITF primary -1.5, GPR151 ag 5.1*, FBW7 act 0.2, GPR151 confirm -0.7 and GPR119 ag -6.1.
[O-]/[N+](=C\c1ccc(F)cc1)c1ccccc1 was read as TEAD-YAP inh 6.5, MITF primary -0.6, GPR151 ag -0.8 and FBW7 act 0.2.
`COc1ccc(OC)c(NC(=O)CCNS(=O)(=O)c2ccc3c(c2)oc(=O)n3C)c1` gave TEAD-YAP inh -1.9, MITF primary 1.9, GPR151 ag 5.1*, FBW7 act 0.0, GPR151 confirm 0.5 and GPR119 ag 4.4.
Cc1ccc(S(=O)(=O)N2CCC(c3nc(-c4ccccc4C)no3)CC2)cc1 was read as TEAD-YAP inh 13.7, MITF primary 13.4, GPR151 ag 6.2*, FBW7 act 0.2, GPR151 confirm -0.5 and GPR119 ag -9.9.
Cc1ccc(S(=O)(=O)Nc2ccccc2C(=O)Nc2ccc(-c3nc4ccc(C)cc4s3)cc2)cc1 was read as TEAD-YAP inh -2.8, MITF primary 5.0, GPR151 ag -0.7 and FBW7 act 1.1.
O=C(CCSc1ccccc1)Nc1nc2ccccc2s1 was read as TEAD-YAP inh -32.6, MITF primary 11.6, GPR151 ag 5.0*, FBW7 act -0.1, GPR151 confirm -0.5 and GPR119 ag 4.3.
For CNC(=O)c1c(NC(=O)c2ccccc2F)sc2c1CCCC2 the results were TEAD-YAP inh -5.0, MITF primary 2.1, GPR151 ag -0.8 and FBW7 act 0.1.
`CCCNS(=O)(=O)c1ccc(NC(=O)c2ccncc2)cc1` gave TEAD-YAP inh -7.5, MITF primary 1.6, GPR151 ag -1.6 and FBW7 act -0.1.
For COC(=O)C(Cc1c[nH]c2ccccc12)N=Cc1c(O)[nH]c(=O)[nH]c1=O (stereo not given) the results were TEAD-YAP inh 6.6, MITF primary 12.1, GPR151 ag 0.3 and FBW7 act 0.1.
